Measurements taken from PubChem BioAssay (Tox21).
Where “and” joins values, the source holds several entries; their conditions need not be identical. Equal entries are not always repeated. Results filed as inconclusive are left out. Calls of active or inactive are those of the source. Unless noted, calls come from the whole dose curve; as a rule, active = well fitted curve in the direction sought with a large enough effect in the repeat runs; inconclusive = weak or mixed curves; inactive = no such curve, though single readings can be large; an effect the other way counts as inactive or inconclusive.

Experiments:
[1] = qHTS assay for small molecule agonists of the p53 signaling pathway (AID 651631; calls by dose curve; note: nearly all actives have a fitted effect of over 15% in size; note: potency is the fitted concentration of half-maximal effect)
Procedure, shortened: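 HCT-116 cells carrying a stable p53 response element–beta-lactamase reporter were plated, rested 5 h at 37 °C, then exposed to compound in DMSO for 16 h at 37 °C; reporter activity was read as FRET substrate fluorescence after 2 h at room temperature.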

[2] = A CellTox Green Cytotoxicity Assay to monitor cytotoxicity in HEK293 cells - 0 hour (AID 1224869); note: nearly all actives have a fitted effect of over 50% in size
Procedure, shortened: (§1)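 Seeding of HEK293 cells together with cytotoxicity dye preceded a 5 h incubation at 37 C/5% CO2. Test compounds in DMSO were then added and fluorescence monitored across 40 h.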

[3] = qHTS RealTime-Glo MT Cell Viability Assay in HepG2 cells - 40 hour (AID 1224870); note: nearly all actives have a fitted effect of over 50% in size; note: potency is the fitted concentration of half-maximal effect
Procedure, shortened: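 HepG2 cells mixed with RealTime-Glo MT reagents (NanoLuc plus cell-permeant prosubstrate) were seeded at 600 cells/well, incubated 5 h at 37 C/5% CO2, then pinned with compounds in DMSO; nonlytic luminescence tracked viability during 40 h treatment.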

[4] = A CellTox Green Cytotoxicity Assay to monitor cytotoxicity in HEK293 cells - 40 hour (AID 1224871); note: potency is the fitted concentration of half-maximal effect; nearly all actives have a fitted effect of over 45% in size
Procedure, shortened: as §1

[5] = qHTS RealTime-Glo MT Cell Viability Assay in HEK293 cells - 40 hour (AID 1224874); details: RealTime-Glo luminescence; max response: hits give low values; note: potency is the fitted concentration of half-maximal effect; nearly all actives have a fitted effect of over 50% in size
Procedure, shortened: (§2)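 Tox21 screen in HEK293 using RealTime-Glo MT chemistry, with cells and reagent co-dispensed. Luminescence proportional to viable cell number was captured at intervals during 40 h compound exposure at 37 C.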

[6] = A CellTox Green Cytotoxicity Assay to monitor cytotoxicity in HepG2 cells - 16 hour (AID 1224876); note: nearly all actives have a fitted effect of over 45% in size; note: potency is the fitted concentration of half-maximal effect
Procedure, shortened: (§3)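 Nonlytic assay: viable cells exclude the dye, so fluorescence scales with cell death. HepG2 at 600 cells/well, compounds added after 5 h, signal read across 40 h.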

[7] = qHTS RealTime-Glo MT Cell Viability Assay in HEK293 cells - 0 hour (AID 1224880); note: top concentration of the series differs between compounds; nearly all actives have a fitted effect of over 45% in size
Procedure, shortened: as §2

[8] = A CellTox Green Cytotoxicity Assay to monitor cytotoxicity in HEK293 cells - 16 hour (AID 1224888); note: nearly all actives have a fitted effect of over 35% in size; note: potency is the fitted concentration of half-maximal effect
Procedure, shortened: as §1

[9] = A CellTox Green Cytotoxicity Assay to monitor cytotoxicity in HepG2 cells - 8 hour (AID 1224890); note: nearly all actives have a fitted effect of over 45% in size; note: potency is the fitted concentration of half-maximal effect
Procedure, shortened: as §3

[10] = qHTS assay to identify small molecule antagonists of the estrogen receptor alpha (ER-alpha) signaling pathway using the BG1 cell line in the presence of 0.1 nM 17-beta-estradiol - cell viability counter screen (AID 1259241); note: nearly all actives have a fitted effect of over 40% in size
Procedure, shortened: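 VM7Luc4E2 cells (endogenous ER-alpha, 4×ERE-luciferase), hormone-starved 5 days in charcoal-stripped FBS, were treated with compounds plus 0.1 nM 17beta-estradiol for 22 hr at 37C; viability read in same wells as CellTiter-Fluor live-cell protease fluorescence.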

[11] = qHTS assay to identify small molecule antagonists of the androgen receptor (AR) signaling pathway using the MDA cell line in the presence of 0.5 nM R1881 - cell viability counter screen (AID 1259242); note: nearly all actives have a fitted effect of over 45% in size; note: potency is the fitted concentration of half-maximal effect
Procedure, shortened: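 R1881 at 0.5 nM final stimulated MDA-kb2 cells during 16 hr compound treatment at 37C. Cytotoxicity read: CellTiter-Fluor fluorescence after 30 min.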

[12] = qHTS assay to identify small molecule agonists of the sonic hedgehog signaling (Shh) pathway - cell viability counter screen (AID 1259366); note: nearly all actives have a fitted effect of over 50% in size; note: potency is the fitted concentration of half-maximal effect
Procedure, shortened: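 NIH/3T3-derived 3T3 Gli1-Luc cells (stable Gli1-responsive firefly luciferase reporter) were seeded, rested 4 hr at 37 C/5% CO2, then exposed to compounds in DMSO for 24 hr; viability was read by CellTiter-Fluor fluorescence in the same wells.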

[13] = qHTS assay to identify small molecule antagonists of the sonic hedgehog signaling (Shh) pathway (AID 1259369; calls by dose curve; note: nearly all actives have a fitted effect of over 45% in size; note: potency is the fitted concentration of half-maximal effect)
Procedure, shortened: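 Conditioned medium drives Shh signalling in 3T3Gli1-Luc cells; compounds in DMSO co-applied, 24hr at 37 C, then luciferase luminescence.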

[14] = target: Estrogen receptor (Homo sapiens) (UniProt P03372); assay: qHTS assay to identify small molecule agonists of the estrogen receptor alpha (ER-alpha) signaling pathway in the presence of an antagonist (AID 1259383; calls by dose curve; note: top concentration of the series differs between compounds; nearly all actives have a fitted effect of over 15% in size)
Procedure, shortened: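 Using VM7Luc4E2 cells seeded 24hr before treatment, antagonist ICI-182,780 (10.0nM final) was added, followed by compounds at 15 concentrations. Plates incubated 22hr; ONE-Glo luminescence quantified reporter activity.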

[15] = qHTS assay to identify small molecule agonists of the estrogen receptor alpha (ER-alpha) signaling pathway in the presence of an antagonist - cell viability counter screen (AID 1259386);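 note: series mostly up to about 92 µM; cells exposed to compounds for 22 h at 37 °C before the viability read; nearly all actives have a fitted effect of over 30% in size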
Procedure, shortened: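 ICI-182,780 at 10.0nM final accompanies the compound titration (15 concentrations, 22hr, 37C) on VM7Luc4E2 cells. The CellTiter-Fluor fluorescence readout runs in the same wells as the luciferase assay.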

[16] = target: Cytochrome P450 2C19 (Homo sapiens) (UniProt P33261); assay: Cytochrome P450 Family 2 Subfamily C Member 19 (CYP2C19) small molecule antagonists: luciferase reporter qHTS assay (AID 1671197); note: nearly all actives have a fitted effect of over 65% in size; note: potency is the fitted concentration of half-maximal effect
Procedure, shortened: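 Enzyme-substrate mix with proluciferin substrate (P450-Glo CYP2C19 system) preincubated with compounds 10 min at room temperature; NADPH regeneration solution added, 37C for 1 h; detection reagent stops reaction, luminescence read after 20 min. Ketoconazole positive control.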

[17] = target: Voltage-gated inwardly rectifying potassium channel KCNH2 (Homo sapiens) (UniProt Q12809); assay: Human Ether-a-go-go-Related Gene (hERG) channel small molecule antagonists: fluorescence cell-based qHTS assay (AID 1671200)
Procedure, shortened: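 U2OS cells expressing the channel were plated at 1000 cells/well, incubated overnight at 37 C, then loaded with FluxOR II thallium-sensitive dye for 1 h at room temperature in the dark, with a further 10 min at room temperature before stimulation.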

[18] = qHTS RealTime-Glo MT Cell Viability Assay in HepG2 cells - 0 hour (AID 1224889); note: nearly all actives have a fitted effect of over 50% in size
Procedure, shortened: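 HepG2 cells were seeded at 600 cells/well together with NanoLuc luciferase and a cell-permeant prosubstrate, preincubated 5 h at 37 C/5% CO2, then pin-dosed with compounds in DMSO. Nonlytic luminescence from viable cells was read at each time point.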

[19] = qHTS assay to identify small molecule HDAC inhibitors - cell viability counter screen (AID 1259365)
Procedure, shortened: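 Wild-type HCT-116 cells were seeded at 1,500 per well, incubated overnight at 37 C, then exposed to compounds in DMSO for 2hr. Viability was read by CellTiter-Glo luminescence after 30min at room temperature.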

[20] = qHTS assay to identify small molecule antagonists of the TGF-beta/Smad signaling pathway - cell viability counter screen (AID 1346824); note: nearly all actives have a fitted effect of over 50% in size
Procedure, shortened: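 SBE-bla HEK 293T cells were plated overnight at 37 C, then given compounds in DMSO plus TGF-beta1 (added as 0.25 ng/mL solution) for 5 hr. After the bla read, CellTiter-Glo was added to the same wells and luminescence read after 30 min at room temperature.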

Measured: Potency

Cytochrome P450 2C19 (Homo sapiens), sequence (P33261 whole entry, looked up): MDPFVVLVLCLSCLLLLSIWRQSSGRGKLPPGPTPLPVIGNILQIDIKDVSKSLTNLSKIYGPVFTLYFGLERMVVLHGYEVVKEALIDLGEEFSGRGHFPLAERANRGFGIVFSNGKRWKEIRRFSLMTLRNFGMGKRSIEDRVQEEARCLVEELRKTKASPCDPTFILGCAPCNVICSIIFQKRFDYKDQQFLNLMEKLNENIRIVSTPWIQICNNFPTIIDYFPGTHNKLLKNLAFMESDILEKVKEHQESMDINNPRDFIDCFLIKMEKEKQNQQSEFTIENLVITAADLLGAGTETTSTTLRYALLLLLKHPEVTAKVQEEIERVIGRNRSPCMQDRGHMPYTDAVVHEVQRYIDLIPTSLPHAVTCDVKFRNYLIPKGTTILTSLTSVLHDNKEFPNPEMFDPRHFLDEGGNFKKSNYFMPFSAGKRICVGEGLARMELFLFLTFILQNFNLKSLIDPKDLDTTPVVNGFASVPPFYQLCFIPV
Estrogen receptor (Homo sapiens), sequence (P03372 whole entry, looked up): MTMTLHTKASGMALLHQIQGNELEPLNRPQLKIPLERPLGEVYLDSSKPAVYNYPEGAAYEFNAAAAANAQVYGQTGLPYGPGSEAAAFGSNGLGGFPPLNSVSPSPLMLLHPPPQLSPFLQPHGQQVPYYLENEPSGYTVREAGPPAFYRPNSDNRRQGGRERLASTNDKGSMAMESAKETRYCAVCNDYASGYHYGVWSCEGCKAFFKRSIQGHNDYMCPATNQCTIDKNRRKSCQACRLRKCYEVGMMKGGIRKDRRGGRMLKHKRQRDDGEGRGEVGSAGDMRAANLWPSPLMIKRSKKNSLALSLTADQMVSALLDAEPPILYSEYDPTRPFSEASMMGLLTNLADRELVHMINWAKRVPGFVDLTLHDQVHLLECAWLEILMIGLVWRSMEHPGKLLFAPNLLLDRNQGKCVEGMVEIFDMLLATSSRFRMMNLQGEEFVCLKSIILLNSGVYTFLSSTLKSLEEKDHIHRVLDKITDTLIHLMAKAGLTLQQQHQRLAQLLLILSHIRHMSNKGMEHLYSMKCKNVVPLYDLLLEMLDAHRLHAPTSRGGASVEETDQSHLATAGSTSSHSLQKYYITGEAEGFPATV
Voltage-gated inwardly rectifying potassium channel KCNH2 (Homo sapiens), sequence (Q12809 whole entry, looked up): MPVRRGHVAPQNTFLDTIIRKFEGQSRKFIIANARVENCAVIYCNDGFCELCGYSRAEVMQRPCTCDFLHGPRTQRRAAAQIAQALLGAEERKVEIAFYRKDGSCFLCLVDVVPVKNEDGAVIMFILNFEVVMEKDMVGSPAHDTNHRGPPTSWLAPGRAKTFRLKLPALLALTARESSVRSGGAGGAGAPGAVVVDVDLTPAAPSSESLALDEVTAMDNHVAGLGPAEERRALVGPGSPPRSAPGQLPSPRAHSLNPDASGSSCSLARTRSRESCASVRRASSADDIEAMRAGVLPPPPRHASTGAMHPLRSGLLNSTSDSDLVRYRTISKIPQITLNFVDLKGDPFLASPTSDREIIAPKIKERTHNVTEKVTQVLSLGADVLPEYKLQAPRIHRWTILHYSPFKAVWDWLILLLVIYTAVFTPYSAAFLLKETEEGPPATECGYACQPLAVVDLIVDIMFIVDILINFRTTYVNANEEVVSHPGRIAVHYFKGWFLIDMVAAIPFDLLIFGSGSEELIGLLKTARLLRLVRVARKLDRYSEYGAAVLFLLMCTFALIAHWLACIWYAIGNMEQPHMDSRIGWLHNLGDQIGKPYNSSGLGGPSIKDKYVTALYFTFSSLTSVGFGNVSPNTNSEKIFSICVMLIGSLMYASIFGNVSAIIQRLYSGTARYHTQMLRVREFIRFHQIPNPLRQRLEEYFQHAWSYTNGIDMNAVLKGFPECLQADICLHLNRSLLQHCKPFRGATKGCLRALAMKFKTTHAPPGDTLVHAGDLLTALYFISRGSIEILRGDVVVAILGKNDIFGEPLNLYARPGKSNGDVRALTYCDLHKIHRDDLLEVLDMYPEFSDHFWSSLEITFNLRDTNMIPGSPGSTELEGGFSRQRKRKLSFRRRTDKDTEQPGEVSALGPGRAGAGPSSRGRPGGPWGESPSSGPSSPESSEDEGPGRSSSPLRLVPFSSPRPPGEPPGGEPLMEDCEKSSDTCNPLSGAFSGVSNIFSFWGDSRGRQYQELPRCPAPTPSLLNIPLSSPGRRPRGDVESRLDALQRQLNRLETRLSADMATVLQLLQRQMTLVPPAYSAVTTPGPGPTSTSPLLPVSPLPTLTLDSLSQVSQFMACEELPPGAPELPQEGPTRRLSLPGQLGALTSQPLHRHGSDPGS

CCCCC(CC)COC(=O)c1ccc(C(=O)OCC(CC)CCCC)cc1 (centres undefined)
inactive: [1]

O=S(=O)(C(Cl)(Cl)Cl)C(Cl)(Cl)Cl
active: [3] 34.7 µM | [4] 17.4 µM | [5] 8.71 µM | [6] 38.9 µM | [8] 24.5 µM | [9] 34.7 µM | [11] 54.5 µM | [12] 9.69 µM | [13] 2.17 µM | [16] 25.2 µM | [17] 24.5 µM
inactive: [2] | [7] | [10] | [14] | [15]

CCOC(=O)C(O)(c1ccc(Cl)cc1)c1ccc(Cl)cc1
active: [1] 27.6 µM | [4] 44.1 µM | [5] 22.1 µM and 34.7 µM | [13] 7.77 µM and 19.3 µM | [16] 453 nM and 317 nM | [17] 22.1 µM and 21.9 µM
not listed: [12]
inactive: all other assays above

Cc1ccc(N(SC(F)(Cl)Cl)S(=O)(=O)N(C)C)cc1
active: [1] 6.11 µM | [3] 9.77 µM | [4] 4.9 µM | [5] 5.49 µM | [6] 17.4 µM | [8] 24.5 µM | [12] 4.86 µM | [13] 2.73 µM | [16] 10 µM | [17] 21.9 µM
inactive: [2] | [7] | [18] | [9] | [10] | [15] | [20]

CCc1cccc(CC)c1N
inactive: [1]

CCCCC(CC)COC(=O)CCCCC(=O)OCC(CC)CCCC (centres undefined)
inactive: [1]

Cc1cc(C)c(C(=O)P(=O)(c2ccccc2)c2ccccc2)c(C)c1
active: [5] 38.9 µM | [12] 61.1 µM | [13] 4.33 µM | [16] 6.33 µM | [17] 19.5 µM
not listed: [1] | [4] | [6] | [7] | [15] | [18]
inactive: all other assays above

COCCOC(=O)c1ccccc1C(=O)OCCOC
inactive: [1]

ClC1=C(Cl)[C@]2(Cl)[C@@H]3[C@@H](Cl)[C@H]4O[C@H]4[C@@H]3C1(Cl)C2(Cl)Cl
active: [4] 54.9 µM | [13] 48.6 µM | [17] 54.9 µM
not listed: [1] | [3] | [5] | [6] | [8] | [9] | [16]
inactive: all other assays above

C=CC(=O)OCCCC
inactive: [1]

CC(C)(C)OCC1CO1 (centres undefined)
inactive: [1]

CCc1cccc(C)c1N
inactive: [1]

COc1ccccc1[N+](=O)[O-]
inactive: [1]

CC(CCl)OP(=O)(OC(C)CCl)OC(C)CCl (centres undefined)
inactive: [1]

c1ccncc1
inactive: [1]

c1cc(OCC2CO2)cc(OCC2CO2)c1 (centres undefined)
active: [1] 21.5 µM

C=CCOC(=O)c1ccccc1C(=O)OCC=C
inactive: [1]

Nc1ccc(Cl)cc1Cl
inactive: [1]

C[C@@]12C(=O)OC(=O)[C@]1(C)C1CCC2O1
active: [1] 1.6 µM

Nc1cccc(C(F)(F)F)c1
inactive: [1]

Cc1cccc([N+](=O)[O-])c1C
inactive: [1]

Brc1c2ccccc2cc2ccccc12
active: [1] 61.8 µM

C=CC(=O)OCCCCCCCC(C)C
inactive: [1]

Clc1ccccc1-c1ccccc1Cl
active: [4] 31.4 µM | [8] 35.2 µM | [17] 27.9 µM
not listed: [1] | [5] | [14]
inactive: all other assays above
